The supplement of paper PMC13380429
A number with no mark means an inactive call.

System: Vero E6 infected with SARS-CoV-2
Test: inhibition of SARS-CoV-2 cytopathic effect; higher = more antiviral protection, active = above 15
Settings: 48 h

| SMILES | inhibition of SARS-CoV-2 cytopathic effect (1 nM) [%] | inhibition of SARS-CoV-2 cytopathic effect (8.33 nM) [%] | inhibition of SARS-CoV-2 cytopathic effect (100 nM) [%] | inhibition of SARS-CoV-2 cytopathic effect (833.33 nM) | inhibition of SARS-CoV-2 cytopathic effect (10000 nM) |
| --- | --- | --- | --- | --- | --- |
| CC(C)(C)c1nc(-c2cccc(NS(=O)(=O)c3c(F)cccc3F)c2F)c(-c2ccnc(N)n2)s1 [dabrafenib] | -0.66 | -0.54 | 0.25 | -1.77% | 13.1% |
| CC1(C)CN(C(=O)c2ccc(-c3cccc4nc(NC(=O)C5CC5)nn34)cc2)C1 [solcitinib] | 0.35 | 1.82 | 2.28 | 4.05% | 4.4% |
| CCOCc1cc(OC)c(-c2ccc(C[C@H](NC(=O)c3c(F)cccc3F)C(=O)O)cc2)c(OC)c1 [firategrast] | 2.19 | -0.43 | 0.01 | -0.69% | -2.41% |
| O=C(NCc1ccccc1)OCCO [buramate] | -3.11 | -3.15 | -10.9 | 1.79% | 0.54% |
| Nc1nc(-c2ccc(Cl)c(Cl)c2)c(-c2ccncc2)s1 | -1.24 | 1.18 | -2.7 | -2.03% | -0.28% |
| CCC(NC(C)C)C(O)c1ccc(O)c(O)c1 (stereo not given) [isoetharine] | -0.44 | 0.06 | -2.12 | -0.61% | 1.5% |
| CCCCn1c(=O)c2[nH]c(C34CC5CC(CC3C5)C4)nc2n(CCCO)c1=O | 1.96 | 2.64 | 0.93 | -1.18% | -2.7% |
| C1CCC(/N=C(\NC23CC4CC(CC(C4)C2)C3)N2CCOCC2)CC1 | 7.27 | 1.31 | 1.69 | 4.84% | -3.64% |
| Cn1cc(-c2ccncc2)c(-c2ccc(OCc3ccc4ccccc4n3)cc2)n1 | -1.42 | 1.25 | 1.83 | 16% (active) | 52.4% (active) |
| C=C[C@@](C)(/C=C/c1ccc(O)cc1)CCC=C(C)C [bakuchiol] | 1.64 | 2.39 | 0.23 | 0.59% | 0.79% |
| CC(=O)NCCCOc1ccc(C(=O)N2CCC(N3C(=O)CCc4ccccc43)CC2)cc1 | 2.92 | -2.2 | 0.95 | 1.64% | 3.15% |
| COc1ccc2c(C(=S)N(C)CC(=O)O)cccc2c1C(F)(F)F [tolrestat] | 0.38 | -0.6 | -3.79 | -3.61% | -5.09% |
| CN[C@H]1CC[C@@H](c2ccc(Cl)c(Cl)c2)c2ccccc21 | -7.46 | 3.54 | 8.81 | -0.02% | 12.1% |
| O=C(O)C(O)C(O)C(=O)O (stereo not given) [tartaric-acid] | -3.77 | -4.25 | -5.86 | -1.6% | -0.64% |
| O=C1CC2(CCCC2)CC(=O)N1CCNC[C@H]1COc2ccccc2O1 | -0.99 | -2.08 | -0.87 | 0.95% | -2.14% |
| COc1ccc(C2CC(c3ccccc3)=NN2c2ccc(S(N)(=O)=O)cc2)cc1 (stereo not given) | 0.58 | 2.1 | 1.18 | -2.57% | 0.95% |
| C[n+]1cc2c3c(ccc2c2ccc4cc5c(cc4c21)OCO5)OCO3 [sanguinarium-chloride] | 0.27 | 0.22 | -1.52 | 2.52% | -25.4% |
| CC[C@H](NC(=O)c1c(C)c(-c2ccccc2)nc2ccccc12)c1ccccc1 | 1.87 | 4.53 | 5.18 | 3.05% | -2.21% |
| COc1cc2ncnc(Nc3ccc(O)c(Br)c3)c2cc1OC | 0.67 | -0.59 | -3.04 | -5.16% | -9.51% |
| O=C(O)CCCCC(=O)O [adipic-acid] | -3.52 | -3 | -0.01 | -2.5% | -1.83% |
| CCC1(C2=NCCN2)Cc2ccccc2O1 (stereo not given) [efaroxan] | -0.76 | -1.17 | -0.66 | -2.93% | -3.79% |
| COc1ncc(-c2ccc3c(Nc4cc(Oc5cc(F)cc(F)c5)cc(C(=O)O)c4)c(S(=O)(=O)NC4CC4)cnc3c2)c(OC)n1 | 0.82 | 2.2 | 0.69 | 2.71% | 1.3% |
| CN(C)C(=S)SC(=S)N(C)C [tetramethylthiuram-monosulfide] | -5.07 | -6.29 | -7.33 | 11.9% | 10% |
| CCN(CC)C(=S)SSC(=S)N(CC)CC [disulfiram] | 1.63 | 1.79 | 1.68 | 26.5% (active) | 13.2% |
